The text below walks through data of publication PMC7826789 (International Journal of Molecular Sciences, 2021).

Structures are written as SMILES.

The first test has as its system RAF1.
With `CN(C)CCOc1ccc(-c2nc(-c3ccc4c(c3)CC/C4=N\O)c(-c3ccncc3)[nH]2)cc1` [SB-590885], the Kinases covered result is recorded as “RAF1”.

As to `O=C1Nc2ccc(C(=O)c3ccco3)cc2C1=Cc1cc(Cl)c(O)c(Cl)c1` [GW406108X], the Kinases covered result was “RAF1”.

Take `CCCS(=O)(=O)Nc1ccc(F)c(-n2cc(-c3cncc(OC)c3)nn2)c1F` [BI00865461]: the Kinases covered result is listed as “RAF1”.

The next test has as its system RET.
`Cl.O=C(Nc1ccc(Oc2ccc3[nH]c(NC(=O)c4ccccc4)nc3c2)cc1)Nc1cc(C(F)(F)F)ccc1F` [GW709042A]: the Kinases covered entry is “RET”.

Regarding `COc1cc2c(cc1OC)C(=C(Nc1ccccc1)c1cccc(CN)c1)C(=O)N2` [BIBF0846CL], the Kinases covered entry is listed as “RET”.

On to `COc1cc2ncnc(Nc3cccc(Cl)c3F)c2cc1O[C@H]1CC[C@H]([C@@H]2NCCNC2=O)CC1` [BI00133844], for which the Kinases covered result was “RET”.

A further test has as its system RIPK1.
Take `CN1C(=O)[C@@H](NC(=O)c2cc(Cc3ccccc3)on2)COc2ccccc21` [GSK481]: the Kinases covered entry is on record as “RIPK1”.

Regarding `Cc1cccc(CC(=O)N2CCc3c2ccc(-c2cn(C)c4ncnc(N)c24)c3F)n1` [GSK2656157], the Kinases covered result was “RIPK1”.

Turning to `Cn1cc(-c2ccc3c(c2)CCN3C(=O)Cc2cccc(C(F)(F)F)c2)c2c(N)ncnc21` [GSK2606414], the Kinases covered result is reported as “RIPK1”.

The next test has as its system RIPK2.
With `CN(C)CCOc1ccc(-c2nc(-c3ccc4c(c3)CC/C4=N\O)c(-c3ccncc3)[nH]2)cc1` [SB-590885], the Kinases covered result is on record as “RIPK2”.

As to `CC(C)(C)S(=O)(=O)c1ccc2nccc(Nc3n[nH]c4ccc(F)cc34)c2c1` [GSK583], the Kinases covered entry is reported as “RIPK2”.

Regarding `COc1cc(-c2cncc(-c3cnn(C4CCNCC4)c3)c2)cc(OC)c1OC` [K05908], the Kinases covered result is “RIPK2”.

A further test has as its system RIPK3.
As for `CC(C)S(=O)(=O)c1ccc2nccc(Nc3ccc4scnc4c3)c2c1` [GSK872], the Kinases covered result is on record as “RIPK3”.

`CNC(=O)c1ccc2c(c1)ncn2-c1ccc(CC(=O)OC(C)(C)C)cc1` [GSK840]: the Kinases covered entry is “RIPK3”.

For `Cc1cc(-c2cnc(N)c3c(-c4ccc5scnc5c4)csc23)n(C)n1` [GSK843], the Kinases covered entry is reported as “RIPK3”.

The subject of a further test is RPS6KA6.
Turning to `Nc1nc(-c2cccc(Cl)c2)c(-c2ccc3ncccc3n2)s1` [GW780159X], the Kinases covered result is “RPS6KA6”.

Take `Nc1nc(-c2ccccc2F)c(-c2ccnc3ccccc23)s1` [GW560459]: the Kinases covered entry was “RPS6KA6”.

Consider `Fc1ccc(-c2nn3ccccc3c2-c2ccncc2)cc1` [GW434756X], for which the Kinases covered result is “RPS6KA6”.

For `C[C@@H]1CCNC(=O)c2cc3ccc(C(=O)Nc4nc5ccccc5n4CCCN(C)C)cc3n21` [BI00645435], the Kinases covered result is on record as “RPS6KA6”.
